Inconclusive results are not listed. Calls of active or inactive are those of the source. The call rests on the fitted dose curve; in most records, active means well fitted activation curve with a large enough effect; inconclusive means small, poorly fitted or top-dose-only effect; inactive means flat fitted curve, though single readings scatter.
experiment: qHTS for Inhibitors of Cell Surface uPA Generation: Confirmatory Assay for Cherry-picked Compounds; conditions: cell surface uPA activity generation, qHTS confirmation; series mostly up to 115 µM; inhibition: at the top concentration; further: 0% is about no effect
Method in brief: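 RAW 264.7 cells at 4000/well, incubated overnight, then treated with compounds. After 24 h at 37 C, viability was read by ATPlite luminescence. An increase in signal indicates blocked uPA-dependent LF entry.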

inhibition, inactive:
O=C(COC(=O)c1cc([N+](=O)[O-])ccc1NCCO)NCc1cccs1 -1.09%, Cn1c(=O)c2c(ncn2CCO)n(C)c1=O -1.74%, CC(C)Cn1cnc2c1c(=O)[nH]c(=O)n2Cc1ccccc1 1.57%, O=C(O)c1ccccc1/C=N/NC(=S)NC1CCCCC1 0.423%, O=C(c1cc(COc2c(F)cccc2F)on1)N1CCc2ccccc2C1 -2.89%, CS(=O)(=O)N1CCC(C(=O)Nc2ccccc2)CC1 -0.392%, O=C(C[C@H]1C[C@H](C(=O)N2CCOCC2)[C@@]2(CCC3CCCC3)c3[nH]c4cc(-c5ccco5)ccc4c3CCN2C1=O)NCc1cccc(C(F)(F)F)c1 -1.11%, O=C(C1=C[C@H](c2ccccc2)C[C@H](OCCCCO)O1)N1CCN(Cc2ccc3c(c2)OCO3)CC1 -3.49%, O=C(COC(=O)c1cccc([N+](=O)[O-])c1)NNC(=O)c1cccs1 0.429%, CCCn1nnc(NC(=S)NC(=O)c2ccccc2OC)n1 -0.252%, COc1cc2cc(CN(CCN3CCOCC3)C(=O)Nc3ccc(F)cc3)c(=O)[nH]c2cc1OC -0.841%, CCCCn1c(N)c(N(CCC(C)C)C(=O)c2sc3nc4n(c(=O)c3c2C)CCC4)c(=O)[nH]c1=O 6.8%, Cc1cc(=O)[nH]c2c(C)cc(S(=O)(=O)Nc3ccc(O)cc3)cc12 -1.83%, COc1ccccc1NNC(=O)C(O)(c1ccccc1OC)c1ccccc1OC 1.06%, COc1cc2c(cc1OC)CN(C(=O)c1ccc(-c3ccccc3)cc1)CC2 -3.75%, Cc1nc(NC(=O)CSc2nnc(C3CC3)n2C)sc1C(=O)N(C)C 0.743%, CC(=O)COc1ccc2c(-c3cccc([N+](=O)[O-])c3)cc(=O)oc2c1 -3.16%, CC(C)OC(=O)Nc1ccc(-c2ccc(NC(=O)OC(C)C)cc2Cl)c(Cl)c1 7.93%, COc1ccc(C2C(C(=O)c3ccc(C)o3)=C(O)C(=O)N2CC2CCCO2)cc1OC (centres undefined) 0.493%, CN(C(=O)CCn1c(=S)oc2ccccc21)c1ccc(F)cc1 1.34%, CCOc1ccc(NS(=O)(=O)c2coc(C(N)=O)c2)cc1 -1.56%, Cc1ccc(S(=O)(=O)NNC(=O)c2ccc(F)cc2)cc1 0.277%, Cc1noc(C)c1COc1ccc(C(=O)O)cc1 -1.22%, CC1Cc2nc(SCC(=O)N3CCCC3)n(C)c(=O)c2S1 (centres undefined) -3.28%, CCc1cc(CC)c(/C=N/NC(N)=O)c(CC)c1 -1.12%, Cc1[nH]c(=O)[nH]c(=O)c1S(=O)(=O)N1CCCc2ccccc21 -1.5%, CC(=O)n1cc(/C=N/NC(=O)c2ccc([N+](=O)[O-])cc2)c2ccccc21 -2.83%, O=C1[C@H]2[C@@H](c3ccc(F)cc3)N3C(=O)N(c4cccc(F)c4)C(=O)[C@@]3(Cc3ccc(Cl)cc3)[C@H]2C(=O)N1C1CCCCC1 13.6%, CCN(CC)c1c([N+](=O)[O-])c(=O)sc2ccccc12 -1.46%, C[C@H](O)[C@@H]1C(=O)N2CCc3ccc(-c4cccc(F)c4)cc3[C@@H]2C[C@@H]1N(C)C(=O)C(C)(C)C -3.53%, Cc1nc2ncccn2c1-c1csc(Nc2ccc(S(N)(=O)=O)cc2)n1 -3.4%, C[C@@H](NC(=O)c1nc[nH]c1C(=O)NCc1ccc(CNC(=O)OC(C)(C)C)cc1)c1ccccc1 -3.16%, COc1ccc(C(=O)NCCOC(C)C)cc1OC1CCN(C(C)=O)CC1 -0.274%, CCc1nc(SCC(N)=O)c2c(=O)n(C)c(=O)n(C)c2n1 -0.0006%, OCC1CCCCN1CC(O)COC(c1ccc(F)cc1)c1ccc(F)cc1 (centres undefined) 0.309%, COc1cc(/C=N/NC(=O)c2ccncc2)ccc1O 1.09%, Cc1cccc(N2C(=O)c3cccc(Oc4ccc(Cl)cc4)c3C2=O)c1 -1.01%, O=C(COc1cccc2ccccc12)NNC(=O)c1cnccn1 -2.03%, O=C(CCCOc1ccc(Cl)cc1Cl)NCc1ccncc1 -0.921%

Source: PubChem BioAssay AID720519 (National Center for Advancing Translational Sciences (NCATS), 2013)
